Pf growth 96h = Primary qHTS for delayed death inhibitors of the malarial parasite plastid, 96 hour incubation | P. falciparum luciferase reporter growth, 96 h | Potency, µM (series often up to 28.7 µM), hits mostly inhibitors | hit rate 6.9% among 320,000 | AID 504834, 2011
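P. falciparum expressing integrated firefly luciferase grown in erythrocytes (2% hematocrit, 0.05% parasitemia final) with compounds for 96 hours at 37 C, 5% CO2. Growth inhibition read as loss of luminescence after adding luciferase detection reagent.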
NS1 function inh = qHTS Assay for Inhibitors of Influenza NS1 Protein Function; Potency, µM (highest dose often 46.1 µM); hit rate 0.4% among 270,000; calls by dose curve; note: actives are rising curves; nearly all actives have a fitted effect of over 50% in size
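Growth recovery, yeast-based: influenza A NS1 expressed in S. cerevisiae causes slow growth, and suppressors are detected by OD600. The parent strain without NS1 is used as positive control.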
AMA1-RON2 inh = qHTS for Inhibitors of AMA1-RON; Towards Development of Antimalarial Drug Lead: Primary Screen | Plasmodium falciparum AMA1 (3D7) - RON2 peptide interaction | AlphaScreen AMA1-biotinylated RON2 peptide binding | Potency, µM (highest dose often 58.2 µM), most hits filed as inhibitors | hit rate 0.2% among 360,000; note: nearly all actives have a fitted effect of over 45% in size
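AMA1 (3D7) with his tag at 25 nM final met compounds first, then biotinylated RON2 peptide at 25 nM; detection used donor plus acceptor beads, 10 µg/mL apiece, read by AlphaScreen after 30 min at room temperature.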
Pf growth 48h = Primary qHTS for delayed death inhibitors of the malarial parasite plastid, 48 hour incubation | P. falciparum luciferase growth in erythrocytes, 48 h | Potency, µM (top dose mostly 28.7 µM), hits mostly inhibitors | hit rate 5.9% among 310,000 | AID 504832, 2011
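Compounds are pin-transferred into medium, infected erythrocytes (2% hematocrit, 0.1% parasitemia final) are added, and plates sit one parasite generation at 37 C in 5% CO2. Detection reagent is then added and luminescence measured.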
Sm TGR inh = qHTS Assay for the Inhibitors of Schistosoma Mansoni Peroxiredoxins; Potency, µM (highest dose often 114 µM), hits mostly inhibitors; Schistosoma mansoni thioredoxin glutathione reductase (TGR), Q962Y6; purified TGR, DTNB reduction, TNB absorbance 405 nm; hit rate 3% among 360,000; note: nearly all actives have a fitted effect of over 60% in size
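Kinetic colorimetric format: TGR-catalysed, NADPH-driven DTNB reduction monitored via TNB absorbance. Enzyme dispensed at 20 nM; compound exposure 15 min at room temperature before reaction start.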
Hits are given with their value; [ ] = another dose, or the depositor's remark. Only some compounds are listed: those with a hit (about 11% of all), similar ones and a draw of the others. Unless noted, calls come from the whole dose curve; as a rule, active = well fitted curve in the direction sought with a large enough effect; inconclusive = small, poorly fitted or top-dose-only effect, or another doubt; inactive = no such curve, though single readings can be large; an effect the other way counts as inactive or inconclusive.

What do the screens show for `Cc1ccc(C(=O)Nc2ccc(C(=O)N3CCCCC3)cc2)o1`?
Pf growth 96h: inactive; NS1 function inh: inactive; AMA1-RON2 inh: inactive; Pf growth 48h: inactive; Sm TGR inh: inactive

Results for Cn1c(N)c(C(=O)COC(=O)c2ccc(Cl)c(S(=O)(=O)N3CCCC3)c2)c(=O)n(C)c1=O ?
Pf growth 96h: inconclusive; NS1 function inh: inactive; AMA1-RON2 inh: inactive; Pf growth 48h: 8.3µM; Sm TGR inh: inactive

How did Cc1ccc(-c2cc(C(F)F)n3ncc(C(=O)Nc4c(C)nn(Cc5ccccc5Cl)c4C)c3n2)cc1 do in these assays?
Pf growth 96h: inconclusive; NS1 function inh: inactive; AMA1-RON2 inh: inactive; Pf growth 48h: inconclusive; Sm TGR inh: inactive

Results for CCOC(=O)C1CCN(CC(O)COc2ccc(S(=O)(=O)N3CCCC3)cc2[N+](=O)[O-])CC1 (stereo unspecified) ?
Pf growth 96h: inconclusive; AMA1-RON2 inh: inactive; Pf growth 48h: 8.3µM; Sm TGR inh: inactive

How did Cn1c(=O)c2c(nc(CN3CCc4ccccc4C3)n2Cc2ccccc2F)n(C)c1=O do in these assays?
Pf growth 96h: inconclusive; AMA1-RON2 inh: inactive; Pf growth 48h: 4.65µM; Sm TGR inh: inactive

Results for NC1=C(Br)C(=O)c2ncccc2C1=O ?
AMA1-RON2 inh: inactive

Results for Cc1cccc(N(Cc2ccccc2)C(=O)c2ccc(F)c(S(=O)(=O)N3CCOCC3)c2)c1 ?
Pf growth 96h: 12µM; AMA1-RON2 inh: inactive; Pf growth 48h: 12µM; Sm TGR inh: inactive

What do the screens show for `CCOc1ccc(NC(=O)c2cc3cc4ccc(OC)cc4nc3o2)cc1`?
Pf growth 96h: 5.22µM; NS1 function inh: inactive; AMA1-RON2 inh: inactive; Sm TGR inh: inactive

What do the screens show for `Cc1cc2oc(C(=O)N(Cc3ccccc3F)C3CCS(=O)(=O)C3)c(C)c2cc1Cl` (stereo unspecified)?
Sm TGR inh: inactive

How did Cc1cc(OC(C)C(N)=O)nc(-c2ccccc2)n1 (stereo unspecified) do in these assays?
Pf growth 96h: inactive; AMA1-RON2 inh: inactive; Pf growth 48h: 14.7µM; Sm TGR inh: inactive

How did CCNc1nc(NC(C)(C)C)nc(N2CCCC2)n1 do in these assays?
Pf growth 96h: inactive; NS1 function inh: inactive; AMA1-RON2 inh: inactive; Pf growth 48h: 1.5µM; Sm TGR inh: inactive

What do the screens show for `CC(C)Nc1nc(-c2cccnc2)nc(-c2ccccc2)c1C#N`?
Pf growth 96h: inconclusive; NS1 function inh: inactive; AMA1-RON2 inh: inactive; Pf growth 48h: 8.3µM; Sm TGR inh: inactive

How did Cc1cc(OCC(=O)NCCc2ccc(S(N)(=O)=O)cc2)c2c(C)cc(=O)oc2c1 do in these assays?
Pf growth 96h: inactive; NS1 function inh: inactive; AMA1-RON2 inh: inactive; Pf growth 48h: inactive; Sm TGR inh: inactive

How did CC(=O)c1c(C)oc2ccc(O)c(CN3CCOCC3)c12 do in these assays?
Pf growth 96h: 7.4µM; NS1 function inh: inactive; AMA1-RON2 inh: inactive; Sm TGR inh: inactive

How did CN1CCN(CCC(=O)N2c3ccccc3Sc3ccc(Cl)cc32)CC1 do in these assays?
Pf growth 96h: inactive; NS1 function inh: inactive; AMA1-RON2 inh: inactive; Pf growth 48h: inconclusive; Sm TGR inh: inactive

What do the screens show for `CN1CCC(OC(=O)c2ccccc2)CC1`?
Pf growth 96h: inactive; NS1 function inh: inactive; AMA1-RON2 inh: inactive; Pf growth 48h: inactive; Sm TGR inh: inactive

Results for COCCCNC(=O)c1c[nH]c2ccc(S(=O)(=O)N3CCc4ccccc43)cc2c1=O ?
Pf growth 96h: inactive; AMA1-RON2 inh: inactive; Pf growth 48h: 12µM; Sm TGR inh: inactive

What do the screens show for `CCCCc1cc(=O)oc2cc(C)cc(OCC(=O)N3CCC(C(=O)O)(c4ccccc4)CC3)c12`?
Pf growth 96h: inconclusive; NS1 function inh: inactive; AMA1-RON2 inh: inactive; Pf growth 48h: inconclusive; Sm TGR inh: inactive

Results for O=[N+]([O-])c1cccc(N/N=C/c2cccc(O)c2O)c1 ?
Pf growth 96h: inactive[5.75 µM]; AMA1-RON2 inh: inactive; Pf growth 48h: inconclusive; Sm TGR inh: inactive

Results for CC1CN(C(=O)Cn2cc(S(=O)(=O)CC(=O)N3CCOCC3)c3ccccc32)CC(C)O1 (stereo unspecified) ?
Pf growth 96h: inactive; NS1 function inh: inactive; AMA1-RON2 inh: inactive; Pf growth 48h: inactive; Sm TGR inh: inactive

Results for NC(=O)C1CCN(c2nc(-c3ccccc3[N+](=O)[O-])cs2)CC1 ?
Pf growth 96h: inactive; Pf growth 48h: inactive

What do the screens show for `Cc1ccc(S(=O)(=O)N2CCN(C(=O)CN3CCOCC3)C2c2ccccc2)cc1` (stereo unspecified)?
Pf growth 96h: inactive; NS1 function inh: inactive; AMA1-RON2 inh: inactive; Pf growth 48h: inactive; Sm TGR inh: 40µM

Results for CCn1c2ccccc2c2cc(Nc3cc(C)nc4ncnn34)ccc21 ?
Pf growth 96h: inactive; NS1 function inh: inactive; AMA1-RON2 inh: inactive; Pf growth 48h: 0.0738µM; Sm TGR inh: inactive

How did Cc1cccc(C(=O)OCC(=O)N(C)C(c2ccccc2)c2ccccc2)c1[N+](=O)[O-] do in these assays?
Pf growth 96h: inconclusive; AMA1-RON2 inh: inactive; Pf growth 48h: inactive; Sm TGR inh: inactive

Results for COc1ccc(CN2CCCC(C(=O)Nc3cccc(-n4cccn4)c3)C2)cc1 (stereo unspecified) ?
Pf growth 96h: inactive; NS1 function inh: inactive; AMA1-RON2 inh: inactive; Pf growth 48h: inconclusive; Sm TGR inh: inactive

How did O=C(Nc1cccc(S(=O)(=O)NCc2ccco2)c1)c1ccc(Cl)cc1 do in these assays?
AMA1-RON2 inh: inactive

Results for Cc1cc(C=C2C(=O)c3ccccc3C2=O)c(C)n1C ?
Pf growth 96h: 4.65µM; NS1 function inh: inactive; AMA1-RON2 inh: inactive; Pf growth 48h: inactive; Sm TGR inh: inactive

How did Cc1cccc(Nc2nnc(SC/C(O)=C(\C#N)c3nc4ccccc4[nH]3)s2)c1C do in these assays?
Pf growth 96h: 11.7µM; NS1 function inh: inactive; AMA1-RON2 inh: inactive; Pf growth 48h: inconclusive; Sm TGR inh: inactive

What do the screens show for `CCCc1cc(=O)[nH]c(NCCc2ccccc2)n1`?
Pf growth 96h: 13.1µM; NS1 function inh: inactive; AMA1-RON2 inh: inactive; Pf growth 48h: inconclusive; Sm TGR inh: inactive

Results for CC(C)Oc1ccc(C(CC(=O)NCCCN(C)C)c2ccc(F)cc2)cc1 (stereo unspecified) ?
Pf growth 96h: 11.7µM; NS1 function inh: inactive; AMA1-RON2 inh: inactive[2.32 µM]; Pf growth 48h: inconclusive; Sm TGR inh: inactive

How did N#Cc1c2c(c(NCc3cccnc3)n3c1nc1ccccc13)CCC2 do in these assays?
NS1 function inh: inactive; AMA1-RON2 inh: inactive; Pf growth 48h: 2.9µM; Sm TGR inh: inactive

How did Cc1nn(-c2ccc(Cl)cc2)c2sc(C(=O)N3CCN(C(=O)c4ccco4)CC3)cc12 do in these assays?
Pf growth 96h: 10µM; NS1 function inh: inactive; Pf growth 48h: inactive; Sm TGR inh: inactive

Bioassay records (PubChem BioAssay)
